Test results as given in PubChem BioAssay.

target: Voltage-gated potassium channel subunit beta-2 (Rattus norvegicus) (UniProt P62483); assay: inhibitors of rat Kvbeta2 reductase activity – biochemical, NADPH fluorescence, primary screen (AID 622); settings: recombinant KvBeta, 4-cyanobenzaldehyde reduction, at 10 µM, active compounds read high;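 note: slope of raw intensity against log time taken from 70 to 1610 s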
Sequence (P62483 whole entry, looked up): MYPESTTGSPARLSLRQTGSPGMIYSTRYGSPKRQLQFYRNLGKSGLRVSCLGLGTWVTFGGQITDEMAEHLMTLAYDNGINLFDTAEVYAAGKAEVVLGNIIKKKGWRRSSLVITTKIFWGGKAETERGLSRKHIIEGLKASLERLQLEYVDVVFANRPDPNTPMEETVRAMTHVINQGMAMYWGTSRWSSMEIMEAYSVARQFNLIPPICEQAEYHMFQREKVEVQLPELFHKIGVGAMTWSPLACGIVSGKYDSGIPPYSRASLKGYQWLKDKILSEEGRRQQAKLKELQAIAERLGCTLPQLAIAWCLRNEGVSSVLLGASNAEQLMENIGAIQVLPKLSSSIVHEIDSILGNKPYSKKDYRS

Fluorescence slope, inactive:
COc1ccc(C2CC(c3ccc(Cl)cc3)Nc3nc(NC(=O)c4ccco4)nn32)cc1 (stereo not drawn) -0.427
CCn1nccc1C(=O)Nc1nccs1 -0.456
FC(F)(F)c1nnc2ccc(NCn3nnc4ccccc43)nn12 -0.434
O=C(NC(C(=O)c1ccccc1)n1ccc(=O)[nH]c1=O)c1ccccc1 (stereo not drawn) -0.449
COc1ccc(N2C(=O)C(Cl)=C(Nc3c(C)n(C)n(-c4ccccc4)c3=O)C2=O)cc1 -0.449
Cc1cc(C)nc(N2CCCC(C(=O)Nc3nc4ccc(S(C)(=O)=O)cc4s3)C2)n1 (stereo not drawn) -0.459
CCc1nnc(NC(=O)c2ccc(S(=O)(=O)NC3CCCCC3)cc2)s1 -0.307
CC(C)C(=O)Nc1cccc(NC(=O)c2cccnc2)c1 -0.611
CCn1c(Cc2ccccc2)nnc1SCC(=O)Nc1nc2ccccc2s1 -0.469
S=c1[nH]c2ccc(Cl)cc2[nH]1 -0.449
CCOc1ccc2nc(SCC#N)c(C#N)cc2c1 -0.561
Cc1nc(C)c(C(=O)OCC(=O)N2CCN(c3ccccc3)CC2)s1 -0.567
COc1ccc(C(NC(=O)c2ccco2)c2ccc(OC)c(OC)c2)cc1 (stereo not drawn) -0.326
Cc1nn(-c2ccccc2)c2c1C(c1c(C)[nH]c(C#N)c1C)C(C#N)=C(N)O2 (stereo not drawn) -0.391
CCOC(=O)N1CCN(C(=O)C2c3cc(OC)c(OC)cc3C(=O)N3CCc4ccccc4C23)CC1 (stereo not drawn) -0.397
CN1CCN(S(=O)(=O)c2ccc(Sc3nnc(-c4cccs4)n3-c3ccccc3)nc2)CC1 -0.245
COc1cc2[nH]c(=O)n(CCC(=O)N3CCc4ccccc4C3)c(=O)c2cc1OC -0.15
CS(=O)(=O)N(CC(=O)NC1CC1)c1cccc(F)c1 -0.555
O=C(NCc1ccco1)C1CCN(S(=O)(=O)N2CCC3(CC2)OCCO3)CC1 -0.317
CC(=O)Nc1ccc(S(=O)(=O)N2CCN(C(C)CCc3ccccc3)CC2)cc1 (stereo not drawn) -0.538
CCCn1c(SCC(=O)N2CCCc3ccccc32)nnc1-c1ccccn1 -0.59
CCNS(=O)(=O)c1ccc(S(=O)(=O)N(Cc2ccccn2)C2CCCCC2)cc1 -0.348
COc1ccc(-c2nnc(SCC#N)o2)cc1 -0.511
O=S(=O)(c1ccc2c(c1)nc1n2CCC1)N1CCOCC1 -0.423
COCc1cc(C)nc(SCC(=O)Nc2cccc(C)c2C)c1C#N -0.432
O=C(CSc1nnc(-c2ccccc2Cl)n1Cc1ccco1)Nc1ccc2c(c1)OCCO2 -0.391
CCOC(=O)CSc1nnc(CNC(=O)c2ccc(S(=O)(=O)N3CCCC3)cc2)n1C -0.58
C=C(c1cccc2ccccc12)P(=O)(O)O -0.493
CN=C1CC(C)(C)CC(=O)/C1=C(/O)CCC(=O)NC -0.45
CC(C(=O)c1ccccc1)n1cnc2ccccc2c1=O (stereo not drawn) -0.525
CN(C)C(=O)CSc1nnc([C@H](Cc2c[nH]c3ccccc23)NC(=O)OC(C)(C)C)o1 -0.634
CCOC(=O)NC(=O)CSc1nnc(C)s1 -0.421
CCOc1nc2ccccc2nc1NS(=O)(=O)c1ccccc1 -0.462
O=C(O)C1CC(=O)N(Cc2ccccc2)C1 (stereo not drawn) -0.526
CCOC(=O)C1=C(Cn2cnc3ccccc32)NC(=O)NC1c1cc(C)ccc1C (stereo not drawn) -0.461
CCOC(=O)C1CCCN(C(=O)c2cc3c(C)nc4ccccc4c3o2)C1 (stereo not drawn) -0.522
CCCC1CC(C)(C(=O)Cn2[nH]c(=O)ccc2=O)OC1=O (stereo not drawn) -0.515
CCOc1cc(N2CCOCC2)c(OCC)cc1NC(=O)COC(=O)CCc1c[nH]c2ccccc12 -0.273
CC12CN3CC(C)(CN(C1)C3c1ccc(Br)cc1)C2 (stereo not drawn) -0.607

target: Voltage-gated potassium channel subunit beta-2 (Rattus norvegicus) (UniProt P62483); assay: enhancers of rat Kvbeta2 NADPH turnover – biochemical, NADPH fluorescence, primary screen (AID 623;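 active = NADPH fluorescence slope more negative than the mean of all samples by about 3 SD, 99.7% confidence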;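 note: fluorescence intensity change per second fitted from 20 to 320 s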); settings: Recombinant KvBeta, NADPH fluorescence decrease slope, 10 min; at 10 µM; active compounds read low

NADPH fluorescence slope, inactive:
COc1ccc(C2CC(c3ccc(Cl)cc3)Nc3nc(NC(=O)c4ccco4)nn32)cc1 (stereo not drawn) -6.7e-05
CCn1nccc1C(=O)Nc1nccs1 -4.4e-05
FC(F)(F)c1nnc2ccc(NCn3nnc4ccccc43)nn12 3.1e-05
O=C(NC(C(=O)c1ccccc1)n1ccc(=O)[nH]c1=O)c1ccccc1 (stereo not drawn) -9.3e-05
COc1ccc(N2C(=O)C(Cl)=C(Nc3c(C)n(C)n(-c4ccccc4)c3=O)C2=O)cc1 3.3e-05
Cc1cc(C)nc(N2CCCC(C(=O)Nc3nc4ccc(S(C)(=O)=O)cc4s3)C2)n1 (stereo not drawn) 9.7e-05
CCc1nnc(NC(=O)c2ccc(S(=O)(=O)NC3CCCCC3)cc2)s1 -6e-05
CC(C)C(=O)Nc1cccc(NC(=O)c2cccnc2)c1 7.6e-06
CCn1c(Cc2ccccc2)nnc1SCC(=O)Nc1nc2ccccc2s1 -4.8e-05
S=c1[nH]c2ccc(Cl)cc2[nH]1 -3.7e-05
CCOc1ccc2nc(SCC#N)c(C#N)cc2c1 -1.4e-05
Cc1nc(C)c(C(=O)OCC(=O)N2CCN(c3ccccc3)CC2)s1 -2e-05
COc1ccc(C(NC(=O)c2ccco2)c2ccc(OC)c(OC)c2)cc1 (stereo not drawn) -6.7e-05
Cc1nn(-c2ccccc2)c2c1C(c1c(C)[nH]c(C#N)c1C)C(C#N)=C(N)O2 (stereo not drawn) 8.5e-05
CCOC(=O)N1CCN(C(=O)C2c3cc(OC)c(OC)cc3C(=O)N3CCc4ccccc4C23)CC1 (stereo not drawn) 4.3e-05
CN1CCN(S(=O)(=O)c2ccc(Sc3nnc(-c4cccs4)n3-c3ccccc3)nc2)CC1 -2e-05
COc1cc2[nH]c(=O)n(CCC(=O)N3CCc4ccccc4C3)c(=O)c2cc1OC -9.5e-06
CS(=O)(=O)N(CC(=O)NC1CC1)c1cccc(F)c1 -5e-05
O=C(NCc1ccco1)C1CCN(S(=O)(=O)N2CCC3(CC2)OCCO3)CC1 -3.5e-05
CC(=O)Nc1ccc(S(=O)(=O)N2CCN(C(C)CCc3ccccc3)CC2)cc1 (stereo not drawn) -6.4e-05
CCCn1c(SCC(=O)N2CCCc3ccccc32)nnc1-c1ccccn1 -6.6e-06
CCNS(=O)(=O)c1ccc(S(=O)(=O)N(Cc2ccccn2)C2CCCCC2)cc1 -6.9e-05
COc1ccc(-c2nnc(SCC#N)o2)cc1 -2.6e-05
O=S(=O)(c1ccc2c(c1)nc1n2CCC1)N1CCOCC1 2.5e-05
COCc1cc(C)nc(SCC(=O)Nc2cccc(C)c2C)c1C#N 2.4e-05
O=C(CSc1nnc(-c2ccccc2Cl)n1Cc1ccco1)Nc1ccc2c(c1)OCCO2 -9.8e-05
CCOC(=O)CSc1nnc(CNC(=O)c2ccc(S(=O)(=O)N3CCCC3)cc2)n1C -8.2e-06
C=C(c1cccc2ccccc12)P(=O)(O)O -0.000279
CN=C1CC(C)(C)CC(=O)/C1=C(/O)CCC(=O)NC -1.9e-05
CC(C(=O)c1ccccc1)n1cnc2ccccc2c1=O (stereo not drawn) -1.2e-05
CN(C)C(=O)CSc1nnc([C@H](Cc2c[nH]c3ccccc23)NC(=O)OC(C)(C)C)o1 -2.1e-05
CCOC(=O)NC(=O)CSc1nnc(C)s1 -9.6e-06
CCOc1nc2ccccc2nc1NS(=O)(=O)c1ccccc1 -0.000234
O=C(O)C1CC(=O)N(Cc2ccccc2)C1 (stereo not drawn) -0.00016
CCOC(=O)C1=C(Cn2cnc3ccccc32)NC(=O)NC1c1cc(C)ccc1C (stereo not drawn) -1.9e-05
CCOC(=O)C1CCCN(C(=O)c2cc3c(C)nc4ccccc4c3o2)C1 (stereo not drawn) 0.000185
CCCC1CC(C)(C(=O)Cn2[nH]c(=O)ccc2=O)OC1=O (stereo not drawn) 0.000145
CCOc1cc(N2CCOCC2)c(OCC)cc1NC(=O)COC(=O)CCc1c[nH]c2ccccc12 -1.5e-05
CC12CN3CC(C)(CN(C1)C3c1ccc(Br)cc1)C2 (stereo not drawn) -4.3e-05
